Measured values reported in PubChem BioAssay AID770 (SRMLSC, 2007).
Among all 3,300 compounds or so, fewer than 10 were called active.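 Rule for the calls: active = growth inhibition above 90% in viable cell count at a single dose; inactive = growth inhibition below 90%.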 A selection follows.

Assay: HT29 colon tumor cell growth inhibition, primary screen, imaging, high content imaging, 24 h, CellTiter-Glo (AID 770);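 for condensed nuclei: share of cells whose nuclear area falls below control median minus 1.5 SD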
Conditions: HT29 cell number by imaging, at 10 µM, stronger effect = higher value; for condensed nuclei: measured here: percent cells with condensed nuclei
[1] = measured here: ATP CellTiter-Glo viability

Compound	growth inhibition	growth inhibition [1] [%]	condensed nuclei [%]
COc1ccc2c(c1OC)C(=O)N1c3ccccc3SC21 (stereo unspecified)	-18.9% (inactive)	-15.6	2.15
CCCCCCOc1ccc(C(=O)n2cnc(N)n2)cc1	-1.14% (inactive)	-15.8	1.48
CC(C)Nc1nc(NC(C)C)nc(N(C)n2cnnc2)n1	-12.4% (inactive)	-9.08	2.84
Cc1ccc(C(=O)C2=C(O)C(=O)N(CCN3CCOCC3)C2c2ccccn2)o1 (stereo unspecified)	20.8% (inactive)	0.76	4.96
CC1CCc2cc(F)cc3c(O)c(C(=O)NCC4CCCO4)c(=O)n1c23 (stereo unspecified)	12.1% (inactive)	11.9	2.11
COC(=O)CSc1nnc(C)c(=O)[nH]1	-50.8% (inactive)	-8.35	0.97
CCn1c(-c2ccco2)n[nH]c1=S	2.65% (inactive)	-3.63	3.02
